According to PubChem BioAssay AID504890 (The Scripps Research Institute Molecular Screening Center, 2011):
Activity calls are given as the source filed them.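 How the source made its calls: active means EC50 at or below 10 µM; inactive means EC50 above 10 µM.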

Experiment: polarization artefacts in absence of PKA proteins – biochemical, fluorescence polarization, 1536-well HTS, artefact control for PKA-R2B complex activator project, dose response (AID 504890)
Settings: Cy5-IP20 FP artifact counterscreen, no PKA-R2B complex
For Nc1ncnc2c1nc(Sc1ccc(Cl)cc1)n2[C@@H]1O[C@@H]2COP(=O)(O)O[C@H]2[C@H]1O, the EC50 was > 114 µM (inactive).
With CCCC(=O)Nc1ncnc2c1ncn2[C@@H]1O[C@@H]2COP(=O)(O)O[C@H]2[C@H]1OC(=O)CCC the EC50 was > 114 µM (inactive).
For Nc1ncnc2c1nc(Br)n2[C@@H]1O[C@@H]2COP(=O)(O)O[C@H]2[C@H]1O, the EC50 was > 114 µM (inactive).
For Nc1nc2c(nc(Br)n2[C@@H]2O[C@@H]3COP(=O)(O)O[C@H]3[C@H]2O)c(=O)[nH]1, the EC50 was > 114 µM (inactive).
For CN(C)c1ccc(N=Nc2ccc(S(=O)(=O)O)cc2)c2ccccc12, the EC50 was > 114 µM (inactive).
With CCCC(=O)Nc1ncnc2c1ncn2[C@@H]1O[C@@H]2OP(=O)(O)OC[C@H]2[C@H]1OC(=O)CCC the EC50 was > 114 µM (inactive).
With O=S(=O)(O)c1cccc2c(N=Nc3ccc(O)c4ncccc34)cccc12 the EC50 was > 114 µM (inactive).
For O=C(O)c1sccc1SCc1ccc(Cl)cc1Cl, the EC50 was > 114 µM (inactive).
For CCOP1(=O)OCC2OC(n3cnc4c(N)ncnc43)C(O)C2O1 (centres undefined), the EC50 was > 114 µM (inactive).
